# Screening results (PubChem BioAssay)
# WRN helicase inh = blocks human WRN helicase | 360,000 compounds, 0.46% hits | WRN helicase unwinding, fluorescent forked duplex, kinetic | AID 651768 | Potency, µM (doses to about 114 µM), without a hit: at the top dose activity change, negative = inhibition, most hits filed as inhibitors | Q14191; note: potency is the fitted concentration of half-maximal effect; % is set by controls: 0 for no effect and ±100 for the full control effect; nearly all actives have a fitted effect of over 55% in size
# Target sequence (Q14191 whole entry, looked up): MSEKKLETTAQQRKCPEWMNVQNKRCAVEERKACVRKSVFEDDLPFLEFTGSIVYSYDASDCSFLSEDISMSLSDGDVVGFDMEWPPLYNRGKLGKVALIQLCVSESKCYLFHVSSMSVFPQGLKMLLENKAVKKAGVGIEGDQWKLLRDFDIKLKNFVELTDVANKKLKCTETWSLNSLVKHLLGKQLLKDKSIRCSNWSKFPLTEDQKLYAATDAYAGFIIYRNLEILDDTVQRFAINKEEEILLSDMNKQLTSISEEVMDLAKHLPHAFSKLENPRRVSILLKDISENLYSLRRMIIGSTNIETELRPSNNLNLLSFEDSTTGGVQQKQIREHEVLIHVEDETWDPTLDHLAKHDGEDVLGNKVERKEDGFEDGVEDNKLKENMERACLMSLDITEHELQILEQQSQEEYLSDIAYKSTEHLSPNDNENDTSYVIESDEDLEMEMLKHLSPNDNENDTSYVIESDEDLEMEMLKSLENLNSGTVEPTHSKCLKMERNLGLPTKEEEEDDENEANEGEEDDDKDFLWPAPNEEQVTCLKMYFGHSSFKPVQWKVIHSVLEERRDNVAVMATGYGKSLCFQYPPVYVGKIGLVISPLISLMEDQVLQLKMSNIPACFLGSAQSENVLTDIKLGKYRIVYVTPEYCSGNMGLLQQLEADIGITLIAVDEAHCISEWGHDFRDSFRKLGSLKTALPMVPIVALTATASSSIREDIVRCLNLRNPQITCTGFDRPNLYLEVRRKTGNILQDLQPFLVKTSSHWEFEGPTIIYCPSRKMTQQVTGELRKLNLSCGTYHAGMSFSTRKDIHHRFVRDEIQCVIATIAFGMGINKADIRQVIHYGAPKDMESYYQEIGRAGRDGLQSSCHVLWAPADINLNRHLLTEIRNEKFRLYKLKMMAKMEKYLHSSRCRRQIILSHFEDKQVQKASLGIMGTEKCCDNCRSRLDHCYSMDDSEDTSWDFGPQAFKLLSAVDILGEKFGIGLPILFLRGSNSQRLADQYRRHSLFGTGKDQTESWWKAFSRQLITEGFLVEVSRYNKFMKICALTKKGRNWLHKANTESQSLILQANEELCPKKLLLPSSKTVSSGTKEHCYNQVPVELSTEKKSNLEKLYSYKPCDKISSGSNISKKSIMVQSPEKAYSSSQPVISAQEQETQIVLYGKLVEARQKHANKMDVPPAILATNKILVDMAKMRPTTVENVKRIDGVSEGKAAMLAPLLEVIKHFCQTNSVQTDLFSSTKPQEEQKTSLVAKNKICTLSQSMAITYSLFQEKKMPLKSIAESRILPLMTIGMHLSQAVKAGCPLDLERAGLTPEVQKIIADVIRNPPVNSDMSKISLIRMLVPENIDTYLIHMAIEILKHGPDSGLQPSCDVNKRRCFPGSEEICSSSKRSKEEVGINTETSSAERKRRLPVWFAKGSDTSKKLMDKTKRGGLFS
#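 WRN at 20 nM final preincubated with compound 15 min at room temperature; reaction started with 100 nM fluorophore/quencher forked duplex oligonucleotide and 2 mM ATP final. Unwinding followed kinetically by red fluorescence (ex 525, em 598 nm).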
# Pol kappa inh = blocks human DNA polymerase kappa activity | Q9UBT6 | Potency, µM (series often up to 107 µM), inactives show at the top dose activity, negative = inhibition, usual class: inhibitors | 400,000 compounds, 0.53% hits | purified Pol kappa, fluorescent DNA synthesis assay, 10 min | AID 588579; note: potency is the fitted concentration of half-maximal effect; % is set by controls: 0 for no effect and ±100 for the full control effect
#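 Readout: fluorescence, taken kinetically at 0 and 10 min. Conditions: 10 nM Pol kappa, 15 min RT compound preincubation, 50 nM substrate final. Controls: enzyme-free buffer wells.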
# Pol eta inh = DNA polymerase eta (human) inhibition | Q9Y253 | recombinant Pol eta, fluorescent DNA replication assay | Potency, µM (top dose mostly 114 µM), without a hit: top-dose activity change, negative = inhibition, hits mostly inhibitors | 390,000 compounds, 1.2% hits | AID 588591; note: potency is the fitted concentration of half-maximal effect; % is set by controls: 0 for no effect and ±100 for the full control effect
#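 Pol eta at 10 nM preincubated with compounds 15 min at room temperature; reaction started with fluorescent substrate (50 nM final) and read kinetically at 0 and 10 min.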
# PI5P4Ka inh = blocks human PI5P4K alpha kinase activity; P48426; PI5P4Kalpha enzyme, ADP-Glo luminescence, 60 min; stronger effect = lower value; max response, %; 330,000 compounds, 1.2% hits; AID 652105; active = max response of -50% or lower; inconclusive = between -30% and -50%; inactive = -30% or higher; note: value at the top dose of about 77 µM; % is set by controls: 0 for no effect and ±100 for the full control effect
#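 Reactions run in 0.038 M HEPES pH 7.4, 0.28 mM EGTA, 0.1% CHAPS and 5% DMSO, with PI5P4Kalpha, substrate, compound and 5 microM ATP final, one hour at room temperature. Readout is ADP-Glo luminescence.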
# POLI inh = inhibitors of human DNA polymerase iota; Q9UNA4; Potency, µM (series often up to 115 µM), for inactives: at the highest dose activity, negative = inhibition, hits mostly inhibitors; 390,000 compounds, 1% hits; AID 588590; Pol iota fluorescent replication assay, 10 min; note: potency is the fitted concentration of half-maximal effect
#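 Fluorescent replication assay read twice, at 0 min and 10 min after adding 50 nM (final) substrate. Enzyme (10 nM) and compounds were first incubated 15 min at room temperature; enzyme-free buffer wells were negative controls.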
# POLB inh = inhibitors of human DNA polymerase beta. P06746. Pol beta primer extension/strand displacement, fluorescence kinetic. Potency, µM (highest dose often 114 µM), for the others: at the highest dose activity change, negative = inhibition, most hits filed as inhibitors. 340,000 compounds, 1.3% hits. AID 485314; note: potency is the fitted concentration of half-maximal effect; % is set by controls: 0 for no effect and ±100 for the full control effect
#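 Pol beta (10 nM) was preincubated with compound for 15 min at room temperature. The reaction was then started with 50 nM substrate and read immediately and after a further 10 min at room temperature.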
# The depositor's hits bear a star; u = inconclusive; x = not tested or not shown; ! = not active in a repeat; [ ] = remark or other dose. In the library only some 2.8% were active in any assay of this set; here they are far more common. Unless noted, calls come from the whole dose curve; as a rule, active = well fitted curve in the direction sought with a large enough effect; inconclusive = small, poorly fitted or top-dose-only effect, or another doubt; inactive = no such curve, though single readings can be large; an effect the other way counts as inactive or inconclusive.
SMILES,WRN helicase inh,Pol kappa inh,Pol eta inh,PI5P4Ka inh,POLI inh,POLB inh
O=S(=O)(c1cccc(-c2n[nH]c(=S)n2-c2ccccc2Cl)c1)N1CCOCC1,-30%,-7%,-6%,-9,76%,x
O=C(CN1C(=O)CSc2ccccc21)N/N=C/c1ccco1,-1%,-6%,-24%,-1,38%,-10%
N#Cc1c(Nc2ccccc2)sc(C(=O)C2CC2)c1N,-3%,-7%[60.1 µM],2%,-3,5%,-21%
O=c1c2cc([N+](=O)[O-])cc([N+](=O)[O-])c2[nH]n1-c1ccccc1,-19%,-11%,u,-98*,u,-8%
O=C(COC(=O)C1CCCCC1C(=O)N1CCc2ccccc21)NCc1ccco1 (centres undefined),-30%,u,25µM*,u,u,32µM*
O=C(O)c1ccc(COc2ccccc2[N+](=O)[O-])o1,-1%[11.6 µM],-9%,13µM*,1,0%,u
COc1cccc(OCc2cc(=O)n3c(-c4ccccc4)csc3n2)c1,x,-24%,-22%,x,-29%,20µM*
COc1ccccc1CNC(=O)c1ccc2c(c1)nc(C)n2-c1cccc(C)c1,x,-10%[60.1 µM],-5%,x,u,15%
COc1ccccc1C(=O)Nc1ccc(OCc2cc(=O)n3ccsc3n2)cc1,x,-1%,-17%,x,27%,2%
Cc1cc(N=Nc2ccc(C)c(N=Nc3cc(C)c(N)cc3N)c2)c(N)cc1N,-7%[11.6 µM],50µM*,-9%,-28,u,u
CC(C)(C)n1ncc2c(=O)n(Cc3c(F)cc(Cl)cc3F)cnc21,x,-19%,x,x,15%,x
C#CCOCCOCCOCCNc1nc(N2CCN(C(=O)CCCCCCCCCCNC(=O)[C@H](CCCCN)n3cc(C)nn3)CC2)nc(N2CCN(C(=O)CCCCCCCCCCNC(=O)[C@H](CCCCN)n3cc(CCCC(=O)O)nn3)CC2)n1,17%,5%,-25%,-54*,u,x
CCOc1ccccc1N1CCN(c2nc(N)c(C#N)c(CC#N)c2C#N)CC1,-24%,-27%,u,-67*,23%,-4%
CC(NS(=O)(=O)c1ccc(Cl)cc1)C(=O)NCc1ccco1 (centres undefined),-9%[57.1 µM],-39%,-9%,x,71µM*,u
COc1ccc(C2=C(C)C(N3CCN(C(=O)c4ccco4)CC3)=NS2(=O)=O)cc1,-1%,-35%,-1%,-9,u,50µM*
COC(=O)C1=C(C)N(CCCC(=O)O)C(=O)NC1c1ccc(Cl)cc1 (centres undefined),-6%,10%,-8%,-77*,-13%,x
O=C(COc1ccccc1C(=O)Nc1ccccc1)Nc1ccc(-c2ccccc2)cc1,x,-2%,x,x,-13%,x
N#CC1=C(N)NC(SCc2ccccc2)=C(C#N)C12CCCC2,-23%,-3%,-18%,-63*,-13%,2%
CSCC[C@H](NC(=O)Cc1c(C)c2c(cc(C)c3c(C)coc32)oc1=O)C(=O)O,-9%,-9%,-7%,0,31%,-1%
Cn1cc([N+](=O)[O-])c(C(=O)Nc2sc3c(c2C#N)CCC3)n1,2%,-3%,u,7,4%,11%
O=C(CNS(=O)(=O)c1ccc(Br)s1)NCCc1ccc(Cl)cc1,3%,3%,-10%,1,21%,43%
COc1cccc(NC(=O)N(C)C[C@@H]2OCc3cn(nn3)CCCC(=O)N([C@H](C)CO)C[C@H]2C)c1,6%,x,-17%,1,x,x
CC(C)CN1CCC(=O)N([C@H](COc2ccccc2)Cc2ccccc2)CC1,-7%[11.6 µM],-17%,-11%,1,89µM*!,7%
N#Cc1c(NC(=O)C2CC=CCC2C(=O)O)sc2c1CCCCCC2 (centres undefined),-33%[57.1 µM],-27%,u,2,-12%,18µM*
COC1=C/C(=C/c2c(N)n3nc(-c4ccc(C)cc4)sc3nc2=O)C=CC1=O,-10%[11.6 µM],-10%,22µM*,-74*,14µM*,56µM*
SMILES,WRN helicase inh,Pol kappa inh,Pol eta inh,PI5P4Ka inh,POLI inh,POLB inh
Cc1ccc(C)c(Cn2c(=O)cc(C)c3c(C)nn(C)c32)c1,x,0%,-17%,x,-10%,-2%
COc1cc2c(cc1OC)C(c1ccc(Cl)cc1)N(c1ccc(C)c(F)c1)C(=O)C2 (centres undefined),x,10%,-10%,x,11%,-1%
S=c1[nH]nc(-c2ccco2)n1/N=C/C=C/c1ccccc1,-9%,4%,-21%,-1,8%,13%
O=C(O)c1ccc2c(c1)S(=O)(=O)c1cc(N3CCN(c4cnccn4)CC3)ccc1C2=O,-12%,x,u,-67*,x,x
CNC(=O)c1ccsc1NC(=O)c1sc2ccccc2c1Cl,-22%,u,u,-1,u,14µM*
Cc1ccc(S(=O)(=O)N2CCCCC2)cc1NC(=O)CSc1ncccn1,7%,-7%,-12%,-6,u,x
CS(=O)(=O)c1nsc2nc(=O)c(/C=C3\C=Nc4ccccc43)c(N)n12,-14%,-18%,u,-72*,-3%,21%
O=C(NN1C(=O)/C(=C/c2ccc(O)c([N+](=O)[O-])c2)SC1=S)c1ccccc1Cl,u,45µM*,-18%,-79*,40µM*,-15%
COc1cc(-c2cccs2)cc(=O)c2c(C)oc(C)c12,-14%[57.1 µM],-17%,-9%,x,u,14µM*
CCNc1cc(N2CCN(C3CCCCC3)CC2)c2noc3c2c1C(=O)c1ccccc1-3,x,-9%,5%,x,42%,17%
O=S(=O)(Nc1cccc2c1CCCC2)c1ccc(Cl)cc1,-15%,-13%,-10%,18,17%,13%
O=C(NNC(=O)c1cc2ccccc2oc1=O)c1ccccc1[N+](=O)[O-],-6%,6%,-8%,5,-7%,8%
COc1ccc(CN(C(=O)/C=C/c2ccco2)C2CCS(=O)(=O)C2)cc1OC (centres undefined),-13%,u,5%,-2,79µM*,6%
O=C1NC(c2ccccc2Br)=N/C1=C\c1ccco1,-1%[11.6 µM],79µM*,-9%,-14,u,u
COC(=O)/C(C#N)=C/c1ccc(-c2ccc(S(N)(=O)=O)cc2)o1,-20%,-16%,-5%,u,37%,-19%
O=C(COC(=O)c1cc[n+]([O-])cc1)Nc1ccc([N+](=O)[O-])cc1Cl,-5%,9%,-4%,0,13%,-1%
Cc1oc(-c2ccc(C(=O)NCc3ccc(F)cc3)cc2)nc1CS(=O)c1ccccc1 (centres undefined),x,-10%,-2%,x,24%,-11%
COc1ccc(NC(=O)C(c2ccnc3ccccc23)n2c(=O)c(-c3ccco3)nc3ccccc32)cc1 (centres undefined),0%,x,x,-24,x,x
CC(C)C[C@@H](CN)NC(=O)c1nc[nH]c1C(=O)N[C@@H](Cc1c[nH]c2ccccc12)C(=O)CNC[C@H](C)NC(=O)c1nc[nH]c1C(=O)N[C@@H](CC(=O)O)C(=O)O,2%,-16%,-5%,-4,0%,x
O=C(NC1CCCCC1)N1CCCc2ccccc21,9%,-1%,-10%,1,16%,83%
O=C(COC(=O)c1cc(-c2ccco2)nc2ccccc12)NCc1ccc2c(c1)OCO2,-10%,-5%,u,-24,-13%,28µM*
